In the library only some 19% were active in any assay of this set; here they are far more common.
BCR signal inh = qHTS Assay to Find Inhibitors of Chronic Active B-Cell Receptor Signaling | 0.05% of 340,000 active | ABC-DLBCL IkBa-CBG/CBR reporter, luminescence ratio, 4 h | Potency, µM (titrated, usually from 46.1 µM), for inactives: at the highest dose activity change, negative = inhibition, most hits filed as inhibitors; active = well fitted inhibition curve with a large enough effect in the signal ratio, with a control signal flat, not every such curve was filed as active; inconclusive = small, poorly fitted or top-dose-only effect, or effect the other way, or a change in a side signal; the % refers to the signal ratio;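 note: potency is the fitted concentration of half-maximal effect; plate controls were basal doxycycline-induced cells for no effect and cells given 10 µM MG132 for full effect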
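Compounds up to 46 uM were incubated four hours with TMD8 cells whose green CBG68 luciferase is fused to IkappaBalpha; red CBR luminescence normalised the signal, and concentration-effect curves were fitted to fusion, red and ratio data.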
DT40 TDP1 CPT = qHTS for Inhibitors of human tyrosyl-DNA phosphodiesterase 1 (TDP1): qHTS in cells in presence of CPT | chicken DT40 Tdp1-/-;hTDP1 cells + 20 nM CPT, ATP luminescence, 48 h | 12% of 420,000 active | Potency, µM (top dose mostly 46.2 µM), for inactives: at the highest dose activity change, negative = growth inhibition, actives largely listed as inhibitors; note: potency is the fitted concentration of half-maximal effect; % is set by controls: 0 for no effect and ±100 for the full control effect; nearly all actives have a fitted effect of over 55% in size
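Cell growth measured by CellTiter-Glo luminescence after a minimum 48 h, 37 C compound exposure with 20 nM CPT in Tdp1-knockout DT40 cells stably expressing hTDP1, seeded 400/well; qHTS titration format.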
IL-1B inflam inh = qHTS for Inhibitors of Inflammasome Signaling: IL-1-beta AlphaLISA Primary Screen; 4.7% of 360,000 active; activity change, % at 57.5 µM; THP-1 LPS/ATP IL-1B secretion, AlphaLISA, 16 h; hits give low values; AID 743279, 2014; in the data active = activity change below about -50%; inconclusive = mostly about -30% to -49%; note: % is set by controls: 0 for no effect and ±100 for the full control effect
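Secreted IL-1B measured by AlphaLISA bead assay after 16 h compound exposure of THP-1 cells; compounds (final up to 57.5 uM) added 1 h before LPS (250 ng/mL) and ATP (1.25 mM) stimulation; lower signal means less secretion.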
SW480 rerep = A quantitative high throughput screen for small molecules that induce DNA re-replication in SW480 colon adenocarcinoma cells. SW480 DNA re-replication, Hoechst DNA content imaging, 48 h. Potency, µM (highest dose often 46.1 µM), inactives show at the highest dose re-replication activation, usual class: activators. 1.8% of 340,000 active. AID 624297, 2012; note: potency is the fitted concentration of half-maximal effect; % of control where 0% means no effect; nearly all actives have a fitted effect of over 55% in size
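DNA re-replication was detected as more nuclei of elevated Hoechst intensity after 48 hr exposure to compound (23 nL pinned per well of 250 cells).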
DT40 TDP1 no CPT = qHTS for Inhibitors of human tyrosyl-DNA phosphodiesterase 1 (TDP1): qHTS in cells in absence of CPT; DT40 Tdp1-/- hTDP1 cells, no CPT, ATP luminescence, 48 h; Potency, µM (titrated, usually from 46.2 µM), without a hit: at the highest dose activity change, negative = growth inhibition, actives largely listed as inhibitors; 15% of 420,000 active; AID 686978, 2013; note: potency is the fitted concentration of half-maximal effect; % is set by controls: 0 for no effect and ±100 for the full control effect; nearly all actives have a fitted effect of over 55% in size
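A cellular qHTS used chicken DT40 cells lacking endogenous Tdp1 but carrying stably transfected human TDP1. Compounds were applied without camptothecin, and cell growth kinetics were judged by ATP-dependent luminescence after ≥48 hr.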
MCF10A rerep = A quantitative high throughput screen for small molecules that induce DNA re-replication in MCF 10a normal breast cells; MCF 10A DNA re-replication, Hoechst nuclear intensity, 48 h; Potency, µM (doses to about 46.1 µM), inactives show top-dose activity, positive = re-replication, hits mostly activators; 2.9% of 350,000 active; AID 624296, 2012; note: potency is the fitted concentration of half-maximal effect; % of control where 0% means no effect; nearly all actives have a fitted effect of over 50% in size
An asterisk follows results filed as active; ? = inconclusive; . = not tested or not shown; + = active, no number. Unless noted, calls come from the whole dose curve; as a rule, active = well fitted curve in the direction sought with a large enough effect; inconclusive = small, poorly fitted or top-dose-only effect, or another doubt; inactive = no such curve, though single readings can be large; an effect the other way counts as inactive or inconclusive.

SMILES	BCR signal inh	DT40 TDP1 CPT	IL-1B inflam inh	SW480 rerep	DT40 TDP1 no CPT	MCF10A rerep
CCOC(=O)C1(Cc2ccc(OC)cc2)CCN(C(=O)C2=CCCC2)CC1	?	?	39.8	-0.4%	18.4µM*	-2.1%
CCOC(=O)c1c(-c2ccc(OC)cc2)csc1NC(=O)CSc1ncnc2sccc12	8.6%	?	4.0	-112.7%	?	16.4µM*
CCOC(=O)c1c(-c2ccc(OC)cc2)csc1NC(=O)COc1ccc2c(C)cc(=O)oc2c1	7.3%	23.1µM*	5.8	-1.2%	16.4µM*	17.7%
COc1ccc(-c2coc3c(C(=O)NCc4cccc(Cl)c4)cccc23)c(C)c1	.	14.6µM*	-11.0	.	14.6µM*	.
Cc1cccc(N2C(=O)CC(Sc3nc(C)c4c(n3)CCCC4)C2=O)c1 (centres undefined)	5.3%	?	5.5	5.8µM*	-14.1%	12.3%
CCN(CC)C(=O)COc1c(-c2ccco2)oc2ccccc2c1=O	1.1%	-20.0%	-9.2	-7.4%	?	?
CC(C)c1ccccc1NC(=O)COC(=O)C1(C)CC1(Cl)Cl (centres undefined)	-12.3%	-0.3%	-9.4	-11.2%	10.0%	-2.4%
CSc1nc(N)nc(SCCS(=O)(=O)c2ccc(Cl)cc2)c1C#N	?	20.6µM*	?	?	25.9µM*	13µM*
CCC(C)NC(=O)c1cc2c(=O)[nH]c3ccc(C)cc3c2s1 (centres undefined)	?	?	-52.5*	-1.0%	?	4.8%
COc1ccc(C2COc3cc(O)ccc3C2)c(OC)c1O (centres undefined)	.	18.4µM*	-14.0	?	16.4µM*	?
CC[C@@]1(c2ccccc2)NC(=O)N(C)C1=O	.	-71.4%	.	1.2%	?	14.3%
O=C(CN1C(=O)C2C3C=CC(C4CC34)C2C1=O)Nc1cccc2ncccc12 (centres undefined)	-0.7%	20.6µM*	-0.6	0.8%	-27.0%	4.2%
CCNC(=O)CC1C(=O)N(c2cccc(OC)c2)C(=O)N1Cc1ccc(OC)c(OC)c1 (centres undefined)	.	10.0%	.	.	-14.9%	.
CCOC(=O)c1nnn(-c2ccc([N+](=O)[O-])cc2[N+](=O)[O-])c1C	?	11.6µM*	?	7.31µM*	11.6µM*	?
CNC(=O)C1C(=S)NC(N)=C(C#N)C1c1ccccc1 (centres undefined)	?	25.9µM*	?	3.26µM*	6.51µM*	?
CCOC(=O)C1=C(C)N=C2SCCC(=O)N2C1c1ccc(OCc2ccccc2)cc1 (centres undefined)	.	2.9%	.	.	?	.
O=C(CSc1nnc2c(n1)[nH]c1ccc(F)cc12)N1CCOCC1	1.0%	10.4%	11.5	-5.3%	2.5%	-1.7%
CC1Cc2cc(S(=O)(=O)N(C)c3ccc(Br)cc3)ccc2N1C(=O)C1CC1 (centres undefined)	.	23.1µM*	.	.	23.1µM*	.
Cc1sc2ncnc(NCC(C)(C)N3CCOCC3)c2c1C	-2.1%	2.06µM*	?	-7.5%	1.46µM*	1.8%
COc1ccc(OCC(=O)Nc2cccc3ncccc23)cc1	?	?	-17.6	-7.9%	-19.5%	0.9%
CCCCOC(=O)c1ccc(NC(=O)/C(C#N)=C/c2ccc(-c3ccccc3)o2)cc1	.	16.4µM*	.	.	16.4µM*	.
O=C(c1ccc2c(c1)CCN2S(=O)(=O)c1ccccc1)N1CCN(c2ccc(F)cc2)CC1	1.1%	23.1µM*	-19.8	17.8%	14.6µM*	12.7%
CCN(CC)CCP(=O)(c1ccccc1)c1ccccc1	?	-6.4%	7.1	?	-0.3%	9.2µM*
Cc1nn(C)c(C)c1NC(=O)COc1ccc(Cl)cc1	0.2%	6.51µM*	20.7	3.4%	2.59µM*	-1.5%
CCCS(=O)(=O)NC(=O)C1(C)CCN(C(=O)Cc2cccc3ccccc23)C1 (centres undefined)	.	-3.6%	7.6	.	-7.8%	.
SMILES	BCR signal inh	DT40 TDP1 CPT	IL-1B inflam inh	SW480 rerep	DT40 TDP1 no CPT	MCF10A rerep
CC(=O)N1c2ccc(S(=O)(=O)NCCC(=O)NCc3ccc(N(C)C)cc3)cc2CC1C (centres undefined)	-2.8%	?	-15.6	?	?	?
CC(NC(=O)C1CCOCC1)c1nnc2n1CCN(Cc1cc3c(cc1Cl)OCO3)CC2 (centres undefined)	.	2.2%	.	.	-3.2%	.
Cc1ccc(NS(=O)(=O)c2cc3[nH]c(=O)c(=O)[nH]c3cc2C)c(C)c1	-28.9%	4.9%	3.8	2.3%	5.8%	6.7%
O=C(Cc1cccs1)N1CCN=C1SCc1cccc(F)c1	5.6%	-19.4%	-19.8	-2.2%	-3.8%	3.1%
Cc1ccc(-n2ncc(C(=O)Nc3cc(Cl)ccc3Cl)c2C2CCNCC2)cc1	?	23.1µM*	-0.2	20.9%	23.1µM*	0.0%
Cc1ccc(NC(=O)c2nc[nH]c2C(=O)NCCCNC(=O)c2[nH]cnc2C(=O)Nc2ccc(C)cc2)cc1	-1.6%	16.4µM*	-19.3	0.9%	?	-27.6%
CSc1ncc(Cl)c(C(=O)Nc2c(C(=O)c3ccc(C)c(F)c3)oc3ccccc23)n1	.	5.3%	.	.	6.9%	.
O=C(CS(=O)(=O)Cc1ccccc1)c1ccccc1	.	-28.0%	5.5	.	-20.7%	.
CCOC(=O)c1c(C)[nH]c(CCC(=O)NCCCN2CCN(c3ccc(F)cc3)CC2)c1C	.	20.6µM*	.	.	10.3µM*	.
CSc1ncc(C(=O)NCc2ccc(F)cc2)c(-c2ccccc2)n1	.	-13.0%	.	.	+	.
CCc1ccc(NC(=O)c2ccc(CN3C(=O)C(C)=C(c4ccc(C)cc4)S3(=O)=O)cc2)cc1	.	?	.	.	10.3µM*	.
COc1ccc(CN2CCN(c3cccc(C)c3C)CC2)cc1OC	?	-9.3%	41.3	-12.9%	15.8%	-0.8%

Assay outcomes (PubChem)
